Assay results as given in PubChem BioAssay (NCI).
About 83,000 compounds went through this panel and 20% of them were active in at least one assay; those are over-represented in the sample as a whole.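 Negative percent growth values reflect cell death: -40 means 40% of the cells present at the start died, and -100 means all died.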 Activity calls are given as the source filed them. How the source made its calls: active means growth percent below 10; inactive means the rest.

Tests used:
Experiment in all cases: NCI-60 one-dose screen, 48 h (100 = growth as untreated, 0 = no growth, -100 = all killed)
Conditions in all cases: 10 µM unless noted
HCT-15 colon = tested on: HCT-15 colon
HT29 colon = tested on: HT29 colon
SNB-75 CNS = tested on: SNB-75 CNS
SNB-19 CNS = tested on: SNB-19 CNS
U251 CNS = tested on: U251 CNS
PC-3 prostate = tested on: PC-3 prostate
SK-MEL-5 melanoma = tested on: SK-MEL-5 melanoma
UACC-62 melanoma = tested on: UACC-62 melanoma
LOX IMVI melanoma = tested on: LOX IMVI melanoma
SK-MEL-28 melanoma = tested on: SK-MEL-28 melanoma
SK-MEL-2 melanoma = tested on: SK-MEL-2 melanoma
EKVX NSCLC = tested on: EKVX NSCLC
SN12C renal = tested on: SN12C renal
UO-31 renal = tested on: UO-31 renal
TK-10 renal = tested on: TK-10 renal
ACHN renal = tested on: ACHN renal
CAKI-1 renal = tested on: CAKI-1 renal
A498 renal = tested on: A498 renal
CCRF-CEM leukemia = tested on: CCRF-CEM leukemia
MOLT-4 leukemia = tested on: MOLT-4 leukemia

Measured: growth

Nc1c(C(=O)Nc2ccncc2)sc2nc3c(cc12)CCCCCC3
inactive: HCT-15 colon 63.5% | HT29 colon 41.9% | SNB-75 CNS 84.2% | SNB-19 CNS 84.1% | U251 CNS 76.2% | PC-3 prostate 90.3% | SK-MEL-5 melanoma 56.8% | UACC-62 melanoma 89.6% | LOX IMVI melanoma 84.8% | SK-MEL-28 melanoma 88.6% | SK-MEL-2 melanoma 94.2% | EKVX NSCLC 89.2% | SN12C renal 86.4% | UO-31 renal 78.4% | TK-10 renal 90.2% | ACHN renal 108% | CAKI-1 renal 98% | A498 renal 54.8% | CCRF-CEM leukemia 68.1% | MOLT-4 leukemia 70.3%

CCCCN[C@H]1CC[C@@]2(C)[C@@H](CC[C@@]3(C)[C@H]2[C@H](O)C[C@H]2/C(=C(\CCC=C(C)C)C(=O)OC)[C@@H](OC(C)=O)C[C@@]23C)[C@@H]1C
inactive: HCT-15 colon 98.8% | HT29 colon 95.7% | SNB-75 CNS 82.9% | SNB-19 CNS 104% | U251 CNS 98.2% | PC-3 prostate 95.2% | SK-MEL-5 melanoma 93.7% | UACC-62 melanoma 95.5% | LOX IMVI melanoma 97.9% | SK-MEL-28 melanoma 93.4% | SK-MEL-2 melanoma 106% | EKVX NSCLC 96.9% | SN12C renal 94.6% | UO-31 renal 81.5% | TK-10 renal 97.4% | ACHN renal 91.7% | CAKI-1 renal 90.6% | A498 renal 97.7% | CCRF-CEM leukemia 41.3% | MOLT-4 leukemia 10.6%

O=C(Nc1cccnc1Nc1ccc(F)cc1)c1cn(Cc2cccc(Oc3ccccc3)c2)nn1
inactive: HCT-15 colon 43.4% | HT29 colon 53.1% | SNB-75 CNS 65.6% | SNB-19 CNS 67.8% | U251 CNS 51.4% | PC-3 prostate 61.6% | SK-MEL-5 melanoma 39.3% | UACC-62 melanoma 44.8% | LOX IMVI melanoma 48.5% | SK-MEL-28 melanoma 68.7% | SK-MEL-2 melanoma 73.9% | EKVX NSCLC 75.9% | SN12C renal 79.2% | UO-31 renal 46.7% | TK-10 renal 98.7% | ACHN renal 83.7% | CAKI-1 renal 78% | A498 renal 60.5% | CCRF-CEM leukemia 63.2% | MOLT-4 leukemia 32%

CC(C)(C)n1cc(-c2ccnc(NCCNS(=O)(=O)c3cccc4ccccc34)c2)c(-c2cccc(F)c2)n1
inactive: SNB-19 CNS 27.5% | CCRF-CEM leukemia 11%
active: HCT-15 colon -37.2% | HT29 colon -29.6% | SNB-75 CNS -17.6% | U251 CNS -18.7% | PC-3 prostate 4.9% | SK-MEL-5 melanoma -97.1% | UACC-62 melanoma 8% | LOX IMVI melanoma -86.8% | SK-MEL-28 melanoma -2.58% | SK-MEL-2 melanoma -35.3% | EKVX NSCLC 8.04% | SN12C renal -88.4% | UO-31 renal -38.2% | TK-10 renal -80% | ACHN renal -58.5% | CAKI-1 renal -54.7% | A498 renal -73.1% | MOLT-4 leukemia -15.5%

Cc1ccc2c(n1)C(=O)c1[nH]c3ccccc3c1C2=O
inactive: HCT-15 colon 18.8% | HT29 colon 26.6% | SNB-19 CNS 46.9% | U251 CNS 40.9% | PC-3 prostate 35.3% | LOX IMVI melanoma 16.4% | SK-MEL-28 melanoma 78.6% | SK-MEL-2 melanoma 64.2% | EKVX NSCLC 43.7% | SN12C renal 36.5% | UO-31 renal 50.5% | TK-10 renal 115% | ACHN renal 49.2% | CAKI-1 renal 56.4% | A498 renal 69.2% | CCRF-CEM leukemia 55.9% | MOLT-4 leukemia 35.1%
active: SNB-75 CNS -37.8% | SK-MEL-5 melanoma -94% | UACC-62 melanoma -64.2%

Fc1ccc2[nH]cc(-c3nonc3-c3c[nH]c4ccc(Br)cc34)c2c1
inactive: SNB-75 CNS 33.7% | SNB-19 CNS 35.8% | U251 CNS 13.6% | PC-3 prostate 26.7% | SK-MEL-5 melanoma 49.8% | UACC-62 melanoma 28% | SK-MEL-28 melanoma 61.8% | SK-MEL-2 melanoma 27% | EKVX NSCLC 19.3% | SN12C renal 47.3% | UO-31 renal 17.3% | TK-10 renal 41.5% | ACHN renal 23.3% | CAKI-1 renal 12.4% | A498 renal 24.9% | CCRF-CEM leukemia 26% | MOLT-4 leukemia 16.7%
active: HCT-15 colon 9.29% | HT29 colon -51.8% | LOX IMVI melanoma -53.9%

COC1C[C@H](O[C@@H]2C[C@H](O[C@@H]3C[C@H](O[C@@H]4C(=O)c5c(cc6cc(O[C@H]7C[C@@H](O[C@H]8C[C@@H](O)[C@H](O)C(C)O8)[C@H](O)C(C)O7)c(C)c(O)c6c5O)C[C@H]4C(OC)C(=O)[C@@H](O)[C@@H](C)O)OC(C)[C@H]3O)OC(C)[C@@H]2O)OC(C)[C@@H]1O (stereo not given in full)
active: HT29 colon -8.54% | SNB-75 CNS -59% | SNB-19 CNS 0.994% | U251 CNS 0.915% | PC-3 prostate 9.36% | SK-MEL-5 melanoma -37.9% | UACC-62 melanoma -64.7% | LOX IMVI melanoma -3.35% | SK-MEL-28 melanoma -22.9% | SK-MEL-2 melanoma -61.7% | EKVX NSCLC 7.01% | SN12C renal 2.57% | UO-31 renal 5.02% | TK-10 renal 1.34% | ACHN renal 6.35% | A498 renal -44.5% | CCRF-CEM leukemia 6.53% | MOLT-4 leukemia 5.23%
inactive: HCT-15 colon 44.3% | CAKI-1 renal 28.6%

CN1CCN(c2ccc(NC(=O)c3cncnc3Nc3ccc(OCc4ccccn4)c(Cl)c3)cc2)CC1
inactive: SNB-75 CNS 59.8% | SNB-19 CNS 69.6% | PC-3 prostate 61% | SK-MEL-5 melanoma 47.2% | SK-MEL-2 melanoma 21.6% | EKVX NSCLC 85.6% | SN12C renal 59.2% | TK-10 renal 92.4% | ACHN renal 51.8% | CAKI-1 renal 64.2% | A498 renal 67.2% | CCRF-CEM leukemia 11.2%
active: HCT-15 colon -44.4% | HT29 colon -14.8% | U251 CNS 2.96% | UACC-62 melanoma -69.9% | LOX IMVI melanoma -22.1% | SK-MEL-28 melanoma -86% | UO-31 renal -72.1% | MOLT-4 leukemia 8.56%
